Screening results as filed in PubChem.
Only some compounds are listed: those with a hit (about 1.2% of all), similar ones and a draw of the others.
RGS8-Gao reg = modulates binding of RGS8 to human Galphao. multiplexed bead flow cytometry; actives lie on both sides. AID 1423. response (percent of control binding), % at 10 µM. hit rate 0.34% among 220,000. P09471; in the data active means response below about 60% or above about 140%; inactive means in between;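 further: Galphao activated as the GDP aluminium fluoride complex binding bead-coupled RGS8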
Target sequence (P09471 whole entry, looked up): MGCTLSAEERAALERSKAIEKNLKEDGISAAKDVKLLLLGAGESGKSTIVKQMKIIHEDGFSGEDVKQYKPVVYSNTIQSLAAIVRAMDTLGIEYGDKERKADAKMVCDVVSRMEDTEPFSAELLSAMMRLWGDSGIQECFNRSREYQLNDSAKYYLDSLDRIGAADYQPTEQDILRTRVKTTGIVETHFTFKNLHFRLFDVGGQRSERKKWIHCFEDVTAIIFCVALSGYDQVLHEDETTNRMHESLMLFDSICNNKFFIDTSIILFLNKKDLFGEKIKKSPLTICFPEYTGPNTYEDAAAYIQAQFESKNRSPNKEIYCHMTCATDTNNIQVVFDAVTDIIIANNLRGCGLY
RGS4-Gao reg = human RGS4-Galphao interaction regulation | Multiplexed bead flow cytometry, RGS4-Galphao binding; actives lie on both sides | binding response (% of control), % at 10 µM | hit rate 0.33% among 220,000 | AID 1415; in the data active means binding response below about 49% or above about 150%; inactive means in between;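 further: fluorescent Galphao activated with aluminum fluoride binding bead-coupled RGS4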
GSH bead fluor = compound fluoresces at 488/530 nm on GSH beads. fluorescence (KMESF) at 10 µM. GSH beads flow cytometry, compound fluorescence 488/530 nm; stronger effect = higher value. hit rate 0.25% among 190,000; in the data active means fluorescence above about 89;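 further: glutathione beads carrying GST-tagged Bcl family fusion proteins plus one bare bead set; values are compound well signal with DMSO vehicle wells as background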
RGS16-Gao = RGS16-Galphao interaction regulator (human); hit rate 0.38% among 220,000; bead-based flow cytometry RGS16-Galphao binding, fluorescence; actives lie on both sides; O15492+P09471; binding response (% of control), % at 10 µM; AID 1441;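 further: Galphao activated by GDP with aluminum fluoride before binding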
Target sequence (O15492 whole entry, looked up): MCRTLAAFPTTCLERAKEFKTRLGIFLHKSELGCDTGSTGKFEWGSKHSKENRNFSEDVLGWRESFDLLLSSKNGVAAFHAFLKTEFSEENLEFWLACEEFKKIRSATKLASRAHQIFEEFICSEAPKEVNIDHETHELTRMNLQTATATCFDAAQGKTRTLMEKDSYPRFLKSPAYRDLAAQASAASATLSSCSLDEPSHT
Target sequence (P09471 whole entry, looked up): as the sequence (P09471 whole entry, looked up) above
Avidin bead fluor = avidin bead compound fluorescence profile. Avidin beads, compound fluorescence 488/530 nm, flow cytometry; stronger effect = higher value. fluorescence (KMESF) at 10 µM. hit rate 0.38% among 220,000. AID 1775; in the data active means fluorescence above about 47
RGS7-Gao reg = regulators of human RGS7-Galphao interaction. binding response (% of control), % at 10 µM. AID 1439. hit rate 0.35% among 220,000. Multiplexed bead flow cytometry, RGS7-Galphao binding; actives lie on both sides; in the data active means binding response below about 49% or above about 150%; inconclusive means no clear call, values can overlap the other calls; inactive means in between;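 further: fluorescent Galphao held in activated GDP-AlF4 state binding bead-coupled RGS7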
RGS-Gao = modulates binding between human RGS4 and Galphao | hit rate 99% among 1,600 | multiplexed bead flow cytometry, RGS–Galpha-o binding | shares compounds with RGS16-Gao | RGS4–Galpha-o binding response, % at 10 µM;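 further: fluorescently labeled Galpha-o bound to GDP with aluminium fluoride binding biotinylated RGS beads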
Biotin-avidin = interferes with biotinylated probe binding to avidin beads | shares compounds with RGS16-Gao | streptavidin beads, fluorescein-biotin binding, flow cytometry | inhibition, % at 10 µM | 1,700 tested, under 10 active | AID 1783;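 active means inhibition above 50%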;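 further: median green fluorescence of gated singlet beads compared with DMSO control wells; 0% = DMSO wells and 100% = complete loss of bead fluorescence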
RGS8-Gao confirm = confirmation of regulators of human RGS8-Galphao interaction | shares compounds with RGS16-Gao | bead-based flow cytometry RGS8-Galphao binding, fluorescence; actives lie on both sides | binding response (% of control), % at 10 µM | hit rate 3% among 1,700 | AID 1836; in the data active means binding response below about 72% or above about 130%; inactive means in between;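 further: Galphao activated as GDP AlF4 complex before binding bead RGS8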
RGS7-Gao confirm = confirmation of regulators of human RGS7-Galphao interaction; AID 1837; hit rate 7.8% among 1,700; shares compounds with RGS16-Gao; response (percent of control binding), % at 10 µM; bead-based flow cytometry RGS7-Galphao binding; actives lie on both sides; in the data active means response below about 75% or above about 130%; inactive means in between;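 further: fluorescent Galphao activated with GDP and aluminum fluoride binding bead-coupled RGS7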
RGS16-Gao single = confirmation of regulators of human RGS16-Galphao interaction; shares compounds with RGS16-Gao; bead-based flow cytometry, RGS16-Galphao binding; actives lie on both sides; response (% of control binding), % at 10 µM; hit rate 4% among 1,700; AID 1838; in the data active means response below about 74% or above about 130%; inactive means in between;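 further: Galphao activated as the GDP aluminium fluoride complex binding bead-coupled RGS16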
RGS4-Gao confirm = RGS4-Galphao interaction regulation, single point confirmation | shares compounds with RGS16-Gao | RGS4-Galphao binding, multiplexed bead flow cytometry; actives lie on both sides | binding response (% of control), % at 10 µM | hit rate 4% among 1,700 | AID 1840; in the data active means binding response below about 74% or above about 130%; inactive means in between
RGS19-Gao conf = confirmation of regulators of human RGS19-Galphao interaction. response (percent of control binding), % at 10 µM. hit rate 5% among 1,700. bead-based flow cytometry RGS19-Galphao binding; actives lie on both sides. shares compounds with RGS16-Gao; in the data active means response below about 50% or above about 160%; inactive means in between;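 further: 100% = no compound control and 0% = blank background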
Starred values were filed as active, the others as inactive; ? = inconclusive; . = no result given; [ ] = remark or other dose. Unless noted, how the calls were made is not given here.

SMILES | RGS8-Gao reg | RGS4-Gao reg | GSH bead fluor | RGS16-Gao | Avidin bead fluor | RGS7-Gao reg | RGS-Gao | Biotin-avidin | RGS8-Gao confirm | RGS7-Gao confirm | RGS16-Gao single | RGS4-Gao confirm | RGS19-Gao conf
O=c1oc2c(O)c(O)cc3c(=O)oc4c(O)c(O)cc1c4c23 | 54* | 51 | 11 | 80 | 1 | 31* | 51* | . | . | . | . | . | .
CC(C)Sc1nc2ncnc(N)c2[nH]1 | 90 | 93 | 15 | 72 | 6 | 96 | . | . | . | . | . | . | .
O=C(NC1CCCCCCC1)C1CCN(S(=O)(=O)N2CCCC2)CC1 | 59* | 58 | 25 | 55 | 6 | 52 | 58* | -1 | 97 | 93 | 96 | 97 | 83
Cc1[nH]c2ccccc2c1C(c1ccncc1)N1CCN(c2ccccc2F)CC1 (stereo not drawn) | 93 | 119 | 10 | 101 | 92* | 160*[activator] | 119* | 1 | 101 | 101 | 101 | 101 | 100
COc1ccc(NC(=O)OCCn2c([N+](=O)[O-])cnc2C)cc1 | 104 | 108 | 16 | 108 | 14 | 108 | . | . | . | . | . | . | .
CN(C)S(=O)(=O)c1ccc2[nH]cc(/C=C/c3nc4ccccc4c(=O)n3-c3ccccc3)c2c1 | 102 | 101 | 16 | 99 | 34 | 101 | . | . | . | . | . | . | .
CCOC(=O)C1=C(C)NC(C)=C(C(=O)OCCNC(=O)c2cccnc2)C1c1cccc([N+](=O)[O-])c1 (stereo not drawn) | 124 | 108 | 6 | 213*[activator] | 3 | 111 | 108* | -2 | 85 | 70* | 78 | 81 | 104
O=C(Cn1cnc2c(cnn2-c2ccccc2)c1=O)Nc1ccc(S(=O)(=O)N2CCOCC2)cc1 | 77 | 95 | 11 | 20* | 10 | 90 | 95* | 2 | 97 | 93 | 95 | 93 | 189*[activator]
CC12C(=O)N(c3nccs3)C(=O)C1C1C=CC2C1 (stereo not drawn) | . | . | 29 | . | . | . | . | 0 | 103 | 98 | 100 | 97 | 89
COC(=O)C1=NNC2(C)C(=O)N(c3ccc(C)cc3)C(=O)C12 (stereo not drawn) | 102 | 103 | . | 101 | 6 | ? | . | . | . | . | . | . | .
COc1ccc(-c2noc(Cc3ccc(Cl)cc3)n2)cc1OC | 98 | 109 | 28 | 93 | 67* | 167*[activator] | 109* | -1 | 103 | 99 | 101 | 101 | 102
CCc1nc(SCC(=O)c2ccccc2)c2ccccc2n1 | 102 | 100 | 12 | 100 | 9 | 100 | . | . | . | . | . | . | .
CCOC(=O)c1c(-c2ccccc2)oc2ccc(O)c(CN(C)C)c12 | 100 | 96 | 25 | 100 | 11 | 98 | . | . | . | . | . | . | .
COc1cc(OC)c(N(C)S(=O)(=O)c2cccc(C(=O)OCC(=O)c3c[nH]c4ccccc34)c2)cc1Cl | 75 | 89 | 13 | 24* | 1 | 92 | 89* | 0 | 111 | 114 | 112 | 109 | 130
Cc1cc(C(C)(C)C)cc(C)c1Cn1c2[n+](c3ccc(C(F)(F)F)cc31)CCCCC2 | 102 | 102 | 15 | 105 | 8 | 102 | . | . | . | . | . | . | .
Cc1ccc(C(=O)NCC(=O)OCC(=O)c2ccc3c(c2)NC(=O)CO3)cc1C | 100 | 102 | 12 | 96 | 10 | 99 | . | . | . | . | . | . | .
COC(=O)/C(C#N)=C/c1c(Oc2cccc(C)c2C)nc2ccccn2c1=O | 99 | 94 | . | 95 | 7 | ? | . | . | . | . | . | . | .
COc1cc(/C=N/NC(=O)Cn2ccc(C(F)(F)F)n2)cc(OC)c1OC | 20* | 31* | 14 | 14* | 2 | 23* | . | 0 | 104 | 98 | 105 | 100 | 94
Cc1cc(C)cc(Nc2cnn(C34CC5CC(CC(CC(=O)O)(C5)C3)C4)c(=O)c2Cl)c1 | . | 91 | 33 | . | . | . | . | 2 | 103 | 105 | 102 | 102 | 100
Cc1ccnn1CCC(=O)N1CCCC(CCC(=O)N2CCN(c3ccccn3)CC2)C1 (stereo not drawn) | 101 | 101 | 11 | 97 | 3 | 101 | . | . | . | . | . | . | .
Cc1cc(/C([O-])=C(/C(=S)Nc2ccc(F)cc2)[n+]2ccccc2)c(C)n1Cc1ccccc1Cl | 102 | 102 | 12 | 101 | 12 | ? | . | . | . | . | . | . | .
O=c1ccn(CCc2c[nH]c3ccccc23)c2c1CCCC2 | 105 | 105 | 19 | 100 | 16 | 103 | . | . | . | . | . | . | .
CCn1c(=O)n(CC(=O)NC2CCCC(C)C2C)c(=O)c2ccccc21 (stereo not drawn) | 115 | 119 | 38 | 178 | 99* | 198*[activator] | 119* | . | . | . | . | . | .
O=C(NC(=O)N1CCN(c2ccc([N+](=O)[O-])cn2)CC1)c1ccccc1F | 98 | 98 | . | 95 | 7 | ? | . | . | . | . | . | . | .
CSCCC(NC(=O)c1cccc([N+](=O)[O-])c1)C(=O)O (stereo not drawn) | 115 | 106 | 13 | 187*[activator] | 15 | 113 | 106* | 0 | 100 | 99 | 100 | 98 | 91
SMILES | RGS8-Gao reg | RGS4-Gao reg | GSH bead fluor | RGS16-Gao | Avidin bead fluor | RGS7-Gao reg | RGS-Gao | Biotin-avidin | RGS8-Gao confirm | RGS7-Gao confirm | RGS16-Gao single | RGS4-Gao confirm | RGS19-Gao conf
Cc1nc2c(cnn2-c2ccc(Cl)cc2)c(=O)n1-c1ccc(N2CCC(C)CC2)cc1 | 109 | 150*[activator] | 21 | 178 | 18 | 171*[activator] | . | -1 | 105 | 108 | 110 | 104 | 122
Cc1ccc2c(c1)Sc1c(ccc3ccccc13)N2 | 100 | 98 | . | 102 | 4 | ? | . | . | . | . | . | . | .
Cc1cc(C)c(C#N)c(SCCS(=O)(=O)c2ccc(Cl)cc2)n1 | 91 | 90 | . | 84 | 6 | ? | . | . | . | . | . | . | .
O=C1NC(=O)/C(=C\c2ccc(OCc3cccc(C(=O)O)c3)c(Cl)c2)N1 | 97 | 97 | 15 | 96 | 7 | 93 | . | . | . | . | . | . | .
O=S1(=O)CCC(N=Cc2cc(Br)ccc2O)C1 (stereo not drawn) | 103 | 112 | 35 | 147 | 49* | 151*[activator] | 112* | 1 | 104 | 95 | 111 | 98 | 137
CC(=O)Nc1ccccc1-c1nc2ccc(C(=O)N3CCN(c4cc(C)ccc4C)CC3)cc2[nH]c1=O | 102 | 111 | 29 | 110 | 78* | 168*[activator] | 111* | 10 | 99 | 74* | 86 | 84 | 59
COC(=O)/C(=C\Nc1ccc(Cl)cc1Cl)NC(=O)c1ccc(OC)cc1 | 105 | 105 | . | 106 | 8 | ? | . | . | . | . | . | . | .
